Laboratory results taken from PubChem BioAssay (NCI).
About 83,000 compounds went through this panel and 20% of them were active in at least one assay; those are over-represented in the sample as a whole.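 Method: cells in 96-well plates; compound added at one concentration; 48 h incubation; percent growth measured; values under 10 scored active.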 Calls of active or inactive are those of the source.

What was measured:
Experiment in all cases: NCI-60 one-dose screen, 48 h (100 = growth as untreated, 0 = no growth, -100 = all killed)
[1] = system: HT29 colon; details: 10 µM unless noted
[2] = system: SNB-75 CNS; details: 10 µM unless noted
[3] = system: SNB-19 CNS; details: 10 µM unless noted
[4] = system: PC-3 prostate; details: 10 µM unless noted
[5] = system: SK-MEL-5 melanoma; details: 10 µM unless noted
[6] = system: UACC-62 melanoma; details: 10 µM unless noted
[7] = system: SK-MEL-28 melanoma; details: 10 µM
[8] = system: SK-MEL-2 melanoma; details: 10 µM unless noted
[9] = system: SN12C renal; details: 10 µM unless noted
[10] = system: UO-31 renal; details: 10 µM unless noted
[11] = system: TK-10 renal; details: 10 µM unless noted
[12] = system: ACHN renal; details: 10 µM unless noted
[13] = system: CAKI-1 renal; details: 10 µM unless noted
[14] = system: A498 renal; details: 10 µM unless noted
[15] = system: CCRF-CEM leukemia; details: 10 µM unless noted
[16] = system: MOLT-4 leukemia; details: 10 µM unless noted
[17] = system: SR leukemia; details: 10 µM unless noted
[18] = system: LOX IMVI melanoma; details: 10 µM unless noted
[19] = system: EKVX NSCLC; details: 10 µM unless noted

Measured: growth

CCCCCCC(O)(c1ccc(F)cc1)C(CN1CCOCC1)c1ccccc1 (centres undefined)
inactive: [1] 33.1% | [2] 32.8% | [3] 42% | [4] 15.4% | [5] 52.8% | [6] 22.6% | [7] 68.1% | [8] 36.4% | [9] 35.3% | [10] 19.4% | [11] 34.2% | [12] 23.7% | [13] 33.1% | [14] 50% | [15] 18.1% | [16] 17.7% | [17] 23.2%

Cc1sc2ncnc(Sc3nc4ccccc4[nH]3)c2c1C
inactive: [9] 25% | [14] 24.5%
active: [1] -64.4% | [2] -85.4% | [3] -21.7% | [4] -43.3% | [5] -96.9% | [6] -91.8% | [18] -80% | [7] -92.5% | [8] -81.6% | [10] -86.2% | [11] -87.2% | [12] -82.7% | [13] -68.6% | [15] -53.2% | [16] -48.4% | [17] -17.3%

COc1ccc(C)c2sc(N(Cc3cccnc3)C(=O)c3ccc(C#N)cc3)nc12
active: [5] -62.2% | [6] -33.3% | [18] -7.23% | [9] 7.62% | [10] -50.8% | [12] 5.85% | [13] -33.1% | [14] 2.59% | [15] 8.67% | [16] 3.94% | [17] 8.52%
inactive: [1] 16% | [2] 15.4% | [3] 12.4% | [4] 16% | [7] 15.9% | [8] 13.1% | [11] 18%

O=c1oc2ccc(Cl)cc2c(=O)n1-c1ccc(F)cc1F
active: [2] -12% | [4] 2.49% | [5] -66.9% | [6] 3.47% | [8] -26.4% | [9] 4.19% | [10] -1.33% | [12] 4.18% | [13] -14% | [14] -35.4% | [16] 9.73%
inactive: [1] 86.6% | [3] 13.6% | [18] 17.8% | [7] 21.8% | [19] 36.2% | [11] 21% | [15] 13.7%

COc1cc(C=C2C(=O)N(C)C(=O)N(C)C2=O)cc(CN2CCCCC2)c1O
inactive: [1] 103% | [2] 89.8% | [3] 92.6% | [4] 105% | [5] 100% | [6] 96.8% | [18] 98.7% | [7] 102% | [8] 102% | [19] 104% | [9] 94% | [10] 75.4% | [11] 103% | [12] 95.9% | [13] 92.4% | [14] 98.7% | [15] 109% | [16] 98.2% | [17] 94.4%

C1CCN(c2nc(N3CCCCC3)nc(N3CCOCC3)n2)CC1
inactive: [1] 88.2% | [2] 81% | [3] 96.1% | [4] 104% | [5] 101% | [6] 93% | [18] 98.7% | [19] 85.4% | [9] 96.5% | [10] 99.5% | [11] 92.1% | [12] 116% | [13] 85.6% | [14] 109% | [15] 92.6% | [16] 81.5% | [17] 89.4%

COc1ccc(/C=C/C(=O)c2c(C)nc3ccccc3c2/C=C/c2ccccc2)c(OC)c1
inactive: [1] 62.9% | [2] 81.5% | [3] 92.9% | [4] 75.9% | [5] 85.7% | [6] 62.1% | [18] 83.8% | [7] 108% | [8] 95.9% | [19] 76.9% | [9] 84.3% | [10] 61.4% | [11] 123% | [13] 55.9% | [14] 97.3% | [15] 76.5% | [16] 48.6%

CCCCNc1nc(NC(C)(C)C)nc(NC(C)(C)C)n1
inactive: [1] 15.2% | [2] 59.8% | [3] 63.7% | [4] 58.6% | [5] 50.7% | [6] 55.3% | [7] 61.4% | [8] 64.1% | [9] 56.1% | [10] 37.4% | [11] 55.9% | [13] 51.3% | [14] 45.4% | [15] 42.4% | [16] 39.1% | [17] 33.6%

O=C1c2ccccc2C(=O)c2c1ccc1[nH]c(CCl)nc21
inactive: [2] 33.4% | [3] 47.8% | [4] 39.3% | [6] 39.5% | [7] 57.6% | [8] 27.4% | [19] 72.5% | [10] 22.7% | [11] 30.9% | [12] 10.7% | [14] 16.3%
active: [1] 5.78% | [18] -36.9% | [9] -1.77% | [13] 7.26% | [15] -12.5% | [16] -2.42%

Nc1cccc(Nc2cc(S(=O)(=O)O)c(N)c3c2C(=O)c2ccccc2C3=O)c1
inactive: [1] 96.3% | [2] 82.2% | [3] 101% | [4] 100% | [5] 103% | [6] 106% | [18] 85% | [8] 100% | [19] 85.1% | [9] 99% | [10] 110% | [11] 107% | [12] 96.3% | [13] 92.8% | [14] 102% | [15] 101% | [16] 103% | [17] 115%

COc1ccc(N(C)c2nc(N)nc3sc4c(c23)CCCC4)cc1
inactive: [2] 51.3% | [3] 23.8% | [4] 27% | [6] 42.9% | [18] 22.6% | [7] 55% | [8] 16.6% | [19] 61% | [9] 24.2% | [10] 38.5% | [11] 45.1% | [12] 26.7% | [13] 25.6% | [16] 11.6%
active: [1] -4.37% | [5] -24.9% | [14] 0.565% | [15] 9.1% | [17] 6.49%

O=C1/C(=C/c2ccc(O)cc2)COc2ccc(O)c(O)c21
active: [18] -48.1% | [9] -4.74% | [10] -88.5% | [12] -16.2% | [13] 6.4% | [15] 9.61% | [16] 4.43%
inactive: [1] 44.6% | [2] 29.6% | [3] 46.9% | [4] 41.9% | [6] 24.3% | [7] 52.7% | [8] 85.2% | [19] 71.5% | [11] 54.1% | [14] 98.4% | [17] 12.7%

CCOC(=O)C1=C(C)N=c2s/c(=C\c3cc(Cl)ccc3O)c(=O)n2C1c1ccc(OC)cc1 (centres undefined)
inactive: [1] 72.9% | [2] 89% | [3] 99% | [4] 85.2% | [5] 88.5% | [6] 94% | [18] 95.2% | [7] 106% | [8] 94.6% | [9] 93.8% | [10] 58.8% | [11] 94.1% | [12] 99.4% | [13] 96.5% | [14] 76.1% | [15] 85.3% | [16] 96.4% | [17] 86%

COc1cc(C(=O)NN=C2c3ccccc3-c3ccccc32)cc(OC)c1OC
active: [1] 5.22% | [5] 7.14% | [8] 6.51% | [14] 6.68%
inactive: [2] 14.2% | [3] 42.4% | [4] 31% | [6] 44.2% | [18] 28.7% | [7] 46.6% | [9] 41.6% | [10] 46.5% | [11] 55.5% | [12] 46.4% | [13] 24.6% | [15] 25.5% | [16] 39.3% | [17] 13.9%

NC1C(N)C(N)C1N (centres undefined)
inactive: [1] 106% | [2] 71.8% | [3] 94.3% | [4] 96.1% | [5] 113% | [6] 99.1% | [18] 95.1% | [8] 92% | [19] 121% | [9] 96.8% | [10] 77.9% | [11] 99.1% | [12] 96.8% | [13] 101% | [14] 116% | [15] 85.1% | [16] 83.7% | [17] 86.8%

CC(C)(C)c1ccc(C2CC(=O)C3=C(C2)Nc2ccccc2N(C(=O)c2ccccc2Cl)C3c2ccc(F)cc2)cc1 (centres undefined)
inactive: [2] 66.4% | [7] 38.6% | [10] 23.7% | [11] 58.9% | [12] 19.9% | [14] 35.5% | [15] 15.7%
active: [1] -9.44% | [3] 9.35% | [4] 8.88% | [5] -97.5% | [6] -53.8% | [18] -11.8% | [8] -11.5% | [9] 3.86% | [13] 2.95% | [16] 6.7% | [17] 9.77%
